# Assay results taken from PubChem BioAssay (EPA / NIEHS).
# Where “and” joins values, the source holds several entries; their conditions need not be identical. Identical values can stand only once. Results filed as inconclusive are left out. A structure can be active in one record and inactive in another. Calls of active or inactive are those of the source. Rule for the calls, unless noted: active = hit-call score of the fitted dose curve at least 0.9, where 1 is the maximum; inactive = score below 0.9.
# Experiments:
# [1] = CCTE_Mundy_HCI_Cortical_Synap_Neur_Matur_NeuriteCount: CCTE's Synaptogenesis and Neurite Maturation Assay in rat cortical cells for Neurite Count, Mundy Lab (AID 2284222);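 for outcome: exposure from day 7 to day 12 in vitro with readout at day 12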
# In short: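 In this multiplexed morphology readout, rat primary cortical neurons are fixed at DIV 12 following dosing at DIV 7 and stained for MAP2, synaptophysin and nuclei. High-content image analysis yields neurite count.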
# [2] = CCTE_Mundy_HCI_Cortical_Synap_Neur_Matur_CellBodySpotCount: CCTE's Synaptogenesis and Neurite Maturation Assay in rat cortical cells for Cell Body Spot Count, Mundy Lab (AID 2284223)
# In short: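 High-content imaging counts synaptophysin puncta on neuronal cell bodies per neuron after MAP2/synaptophysin immunostaining. Rat primary cortical cells, glia arrested with AraC at DIV 5, were exposed DIV 7–12; signal decrease measured against DMSO.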
# [3] = UKN4_HCS_LUHMES_cell_viability: Viability Assessment in the University of Konstanz (UKN) Leist Lab Neurite Outgrowth Assay in human LUHMES cells (UKN4) (AID 2284232)
# In short: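 Day-2 differentiated LUHMES, 30000 cells/well, dosed ~30 min–2 h post-seeding; 24 h treatment incl. staining; Hoechst H-33342 + calcein-AM at 23.5 h; HCS imaging; DMSO-normalized, bidirectional fit.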
# [4] = UKN2_HCS_IMR90_cell_viability: Viability Assessment in the University of Konstanz (UKN) Leist Lab Neural Crest Cell Migration Assay in human induced IMR90 Pluripotent Stem Cells (UKN2) (AID 2284233);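 note: viability of neural crest cells differentiated from IMR90 iPSC measured by calcein-AM fluorescence imaging; cells exposed to compound for 24 h after a 24 h migration phase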
# In short: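 cMINC format, iPSC-derived neural crest (IMR90); 24 h migration (EGF/FGF, N2-S), then 24 h toxicant. Calcein-AM/H-33342 stain 30 min; fluorescence intensity by HCS; DMSO-normalised, bidirectional fitting.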
# [5] = TAMU_PeakParms_SingleDonor1434_QT: Texas A&M University (TAMU) 1.5-hr Human Induced Pluripotent Stem Cell (iPSC)-derived Cardiomyocytes Calcium (Ca+2) Flux Assay for Cardiotoxicity: QT (decay-rise ratio) (AID 2284235; active = hit-call score of the fitted dose curve at least 0.9, where 1 is the maximum)
# In short: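 Decay/rise ratio of calcium-flux fluorescence scored after 90 min exposure (37C) of donor 1434 iPSC cardiomyocytes to 0.2–100 uM (0.5% DMSO). Beat-cessation and severe-notch points removed; POD is EC05, a 5% rise over DMSO.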
# [6] = CCTE_Mundy_HCI_Cortical_NOG_BPCount: CCTE's Neurite Outgrowth Assay in rat cortical cells for Branch Point Count, Mundy Lab (AID 2284237);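 for AC50: branch points counted about two days after chemical exposure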
# In short: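 Measured 50.33 h after dosing, this morphology endpoint uses rat primary cortical cultures labelled for betaIII-tubulin. Branch points are quantified by high-content imaging, with DMSO as negative control and baseline.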
# [7] = CCTE_Mundy_HCI_hNP1_Casp3_7: CCTE's Caspase-Glo 3/7 Assay in human neuroprogenitor cells for Apoptosis, Mundy Lab (AID 2284240)
# In short: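 Neuroepithelial-lineage stem cells from WA09 embryonic cells were treated with chemicals after 40–44 h of culture. Twenty-four hours later, caspase-3/7 activation was detected luminescently after a 30 min room-temperature reagent step, with DMSO as baseline.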
# [8] = CCTE_Mundy_HCI_hNP1_CellTiter: CCTE's Cell Titer-Glo 2 Assay in human neuroprogenitor cells for Viability, Mundy Lab (AID 2284241; active = hit-call score of the fitted dose curve at least 0.9, where 1 is the maximum;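 for AC50: a hit is a drop in ATP luminescence versus DMSO meaning reduced viability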)
# In short: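 Measures ATP content in human neural progenitors derived from WA09 embryonic cells. Read-out at 26.5 hours after dosing, with DMSO serving as the negative control and baseline.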
# [9] = CCTE_Mundy_HCI_Cortical_Synap_Neur_Matur_NeuronCount: CCTE's Synaptogenesis and Neurite Maturation Assay in rat cortical cells for Neuron Count, Mundy Lab (AID 2284242; active = hit-call score of the fitted dose curve at least 0.9, where 1 is the maximum;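 for AC50: neuron number from Hoechst nuclei and MAP2 staining by high-content imaging; hits reduce neuron count versus DMSO baseline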)
# In short: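 Rat cortical cultures; AraC DIV 5; chemical dosing + media change DIV 7 to DIV 12 (288.33 h readout). Fix, Hoechst, anti-MAP2/anti-synaptophysin immunostain; HCI neuron count vs DMSO baseline.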
# [10] = BSK_BT_PBMCCytotoxicity: PBMC Cytotoxicity Assessment in the BioMAP Diversity Plus: BT Assay (AID 2284225); conditions: primary human B cells with PBMC;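 note: PBMC viability measured by Alamar Blue dye reduction fluorescence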
# In short: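 Primary human co-culture of B cells and PBMC, pre-dosed 1 h then activated with SEB and TSST-1. Cytotoxicity is taken from Alamar Blue dye reduction, added for 6 h at the end of a 90 h incubation.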
# [11] = read-out: Secreted IgG (sIgG), gene 3500; experiment: BSK_BT_sIgG: BioMAP Diversity Plus: BT Assay for Secreted IgG (sIgG) Biomarker Activity (AID 2284226); conditions: primary human B cells with PBMC
# In short: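 Human B cell/PBMC co-culture; compound exposure 24 h; sIgG by ELISA; gain-of-signal fit vs DMSO baseline.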
# [12] = BSK_BT_Bcell_Proliferation: Viability Assessment in the BioMAP Diversity Plus: BT Assay for B cell Proliferation (AID 2284227); conditions: primary human B cells with PBMC
# In short: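 Using a human primary B cell–PBMC co-culture, the assay measures total protein by sulforhodamine B absorbance as a gauge of proliferation after 72 h. Analysis followed the positive fitting direction with DMSO as baseline.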
# [13] = read-out: Interleukin 6 (IL6), IL6 (gene 3569); experiment: BSK_BT_xIL6: BioMAP Diversity Plus: BT Assay for Interleukin 6 (IL6) Biomarker Activity (AID 2284228); conditions: primary human B cells with PBMC
# In short: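 Secreted IL-6 in the primary human B cell plus PBMC system, measured by Luminex at 24 h post-chemical, DMSO as baseline. Alamar Blue viability: 75,000 cells/well, chemical 1 h before SEB/TSST-1 (20 ng/mL each), 90 h, then 6 h dye.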
# [14] = read-out: Interleukin 17A (IL17A), IL17A (gene 3605); experiment: BSK_BT_xIL17A: BioMAP Diversity Plus: BT Assay for Interleukin 17A (IL17A) Biomarker Activity (AID 2284229); conditions: primary human B cells with PBMC
# In short: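 Luminex xMAP quantification of secreted IL-17A after 24 h chemical exposure of a primary human B cell/PBMC co-culture. Signal increases fitted relative to DMSO negative control.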
# [15] = read-out: Tumor necrosis factor (Homo sapiens) (UniProt P01375); experiment: BSK_BT_xTNFa: BioMAP Diversity Plus: BT Assay for Tumor necrosis factor alpha (TNF-alpha) Biomarker Activity (AID 2284230); conditions: primary human B cells with PBMC
# In short: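 Endpoint derived in the positive direction versus DMSO vehicle. Cells: B cells together with PBMC, exposed 24 h before TNF-alpha in the medium was read on the Luminex xMAP platform.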
# [16] = read-out: Vascular cell adhesion molecule 1 (VCAM1), VCAM1 (gene 7412); experiment: BSK_MyoF_VCAM1: BioMAP Diversity Plus: MyoF Assay for Vascular cell adhesion molecule 1 (VCAM1) Biomarker Activity (AID 2284231); conditions: primary human lung fibroblasts
# In short: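 ELISA readout of VCAM-1 on human lung fibroblast cultures 24 hours after dosing, analyzed for signal gain relative to DMSO. Overt cytotoxicity was checked by sulforhodamine B total-protein staining in parallel cultures.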
# [17] = read-out: Collagen III, COL3A1 (gene 1281); experiment: BSK_MyoF_CollagenIII: BioMAP Diversity Plus: MyoF Assay for Collagen III Biomarker Activity (AID 2284239); conditions: primary human lung fibroblasts
# In short: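 Collagen III biomarker quantified by ELISA in human lung fibroblast cultures 24 h after dosing. Activity fitted in the positive direction against DMSO as baseline.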
# [18] = CCTE_Mundy_HCI_Cortical_NOG_NeuronCount: CCTE's Neurite Outgrowth Assay in rat cortical cells for Neuron Count, Mundy Lab (AID 2284236; active = hit-call score of the fitted dose curve at least 0.9, where 1 is the maximum;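 note: neurons counted by imaging betaIII-tubulin and Hoechst stained cortical cells; cells exposed to compound for about 48 hours before fixation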)
# In short: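 Read-out: neuron number by high-content imaging of betaIII-tubulin (Alexa Fluor-488) and Hoechst-labelled rat primary cortical cells.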
# [19] = CCTE_Mundy_HCI_hNP1_Pro_ResponderAvgInten: CCTE's Proliferation Assay in human neuroprogenitor cells, Mundy Lab (AID 2284224; active = hit-call score of the fitted dose curve at least 0.9, where 1 is the maximum;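 note: human neural progenitor cells hNP1 derived from WA09 embryonic stem cells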)
# In short: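 Human neuroprogenitors (hNP1, WA09 lineage) receive test chemical after 40 to 44 hours of attachment. A four-hour BrdU pulse begins twenty hours later, followed by fixation and high content imaging; signal is referenced to DMSO controls.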
# Sequence of Tumor necrosis factor (Homo sapiens) (P01375 whole entry, looked up): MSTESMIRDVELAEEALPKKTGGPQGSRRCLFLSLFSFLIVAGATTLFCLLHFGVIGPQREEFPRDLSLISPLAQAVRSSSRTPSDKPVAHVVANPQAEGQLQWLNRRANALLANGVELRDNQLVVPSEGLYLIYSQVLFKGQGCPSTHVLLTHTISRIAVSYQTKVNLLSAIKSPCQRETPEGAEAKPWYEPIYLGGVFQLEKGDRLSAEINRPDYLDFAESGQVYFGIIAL
compound,measurement,setting,value
CCCC(CCC)C(=O)O,outcome,[1],inactive
same,outcome,[2],inactive
same,outcome,[3],inactive
same,outcome,[4],inactive
same,outcome,[5],inactive
same,outcome,[6],inactive
same,AC50,[7],1.5 mM (active)
same,outcome,[8],inactive
same,outcome,[9],inactive
O=C(Cl)C(F)(F)C(F)(F)C(F)(F)C(=O)Cl,outcome,[10],inactive
same,outcome,[11],inactive
same,outcome,[12],inactive
same,outcome,[13],inactive
same,outcome,[14],inactive
same,outcome,[15],inactive
same,outcome,[16],inactive
same,outcome,[17],inactive
same,outcome,[7],inactive
same,outcome,[8],inactive
Cn1cc[nH]c1=S,outcome,[1],inactive
same,outcome,[2],inactive
same,outcome,[18],inactive
same,outcome,[6],inactive
same,outcome,[7],inactive
same,outcome,[8],inactive
OC(O)(C(F)C(O)(O)C(F)(F)F)C(F)(F)F,outcome,[10],inactive
same,AC50,[11],32.6 µM (active) and 39.1 µM (active)
same,AC50,[12],30 µM (active)
same,AC50,[13],53.3 µM (active) and 52 µM (active)
same,outcome,[14],inactive
same,outcome,[15],inactive
same,outcome,[16],inactive
same,outcome,[17],inactive
same,AC50,[7],0.0134 mM (active)
same,outcome,[8],inactive
OC(Cn1cncn1)(Cn1cncn1)c1ccc(F)cc1F,outcome,[1],inactive
same,outcome,[2],inactive
same,outcome,[6],inactive
same,outcome,[7],inactive
same,outcome,[8],inactive
O=S(=O)(O)CCC(F)(F)C(F)(F)C(F)(F)C(F)(F)C(F)(F)C(F)(F)F,outcome,[10],inactive
same,outcome,[11],inactive
same,AC50,[12],30 µM (active)
same,outcome,[12],inactive
same,outcome,[13],inactive
same,outcome,[14],inactive
same,outcome,[15],inactive
same,outcome,[16],inactive
same,outcome,[17],inactive
S=P(N1CC1)(N1CC1)N1CC1,outcome,[10],inactive
same,AC50,[11],2.71 µM (active)
same,AC50,[12],8.1 µM (active)
same,outcome,[13],inactive
same,outcome,[14],inactive
same,outcome,[15],inactive
same,outcome,[16],inactive
same,outcome,[17],inactive
COc1cc2c(c(OC)c1OC)-c1ccc(OC)c(=O)cc1[C@@H](NC(C)=O)CC2,AC50,[1],440 nM (active)
same,AC50,[2],0.0427 µM (active)
same,outcome,[5],inactive
same,AC50,[18],53.5 nM (active)
same,AC50,[6],9.88 nM (active)
same,AC50,[7],2.28e-05 mM (active)
same,AC50,[8],0.0224 µM (active)
same,AC50,[9],33.9 nM (active)
FC(F)=C(F)C(F)(F)C(F)(F)C(F)(F)C(F)(F)C(F)(F)C(F)(F)F,outcome,[10],inactive
same,outcome,[11],inactive
same,outcome,[12],inactive
same,outcome,[13],inactive
same,outcome,[14],inactive
same,outcome,[15],inactive
same,outcome,[16],inactive
same,outcome,[17],inactive
same,outcome,[7],inactive
same,outcome,[8],inactive
NNC(=O)c1ccncc1,outcome,[1],inactive
same,outcome,[2],inactive
same,outcome,[6],inactive
same,outcome,[7],inactive
same,outcome,[8],inactive
same,outcome,[9],inactive
Nc1ccn([C@@H]2O[C@H](CO)[C@@H](O)[C@@H]2O)c(=O)n1,AC50,[1],12.6 µM (active) and 15 µM (active)
same,AC50,[2],11.7 µM (active)
same,outcome,[2],inactive
same,AC50,[19],9.56 nM (active) and 3.83 nM (active)
same,outcome,[3],inactive
same,outcome,[4],inactive
same,AC50,[18],1.58 µM (active) and 2.33 µM (active)
same,AC50,[6],11.9 µM (active) and 3 µM (active)
same,AC50,[7],29 nM (active) and 290 nM (active)
same,outcome,[8],inactive
same,AC50,[9],4.39 µM (active) and 3.57 µM (active)
